# Test results from the supplement of paper PMC8975748.
# Counter-ions that a name gives are not always drawn.
# Tested on: Saccharomyces cerevisiae BY4741 SeMeCo community
# Assay: z-score of subpopulation abundance vs DMSO median, subpopulation auxotrophic for L; higher = larger share of this subpopulation than in DMSO controls
# Settings: 10 µM; 24 h; SM minimal medium; subpopulation (auxotrophy): L
# Method in brief: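 Cells of a Saccharomyces cerevisiae BY4741 community, carrying four plasmids that each restored one auxotrophy and encoded a distinct fluorescent protein, were pre-grown overnight to OD600 1.0 and diluted to 0.3. A 70 µl volume was added to 384-well plates acoustically predosed with library drugs (10 µM final) and grown 24 h in minimal SM medium. After paraformaldehyde fixation, automated confocal microscopy was used, with single-auxotroph fluorescent strains for thresholds and autofluorescence correction. The abundance of each subpopulation was scored as a z-score against the vehicle-well median.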
row,SMILES,z-score of subpopulation abundance
1,NC(=O)N1c2ccccc2CC(=O)c2ccccc21 [Oxcarbazepine],-0.68
2,CC(=O)OCC1=C(C(=O)O)N2C(=O)[C@@H](NC(=O)CSc3ccncc3)[C@H]2SC1 [Cephapirin Benzathine],-0.54
3,COc1ccc(C[C@H](N)C(=O)N[C@H]2[C@@H](O)[C@H](n3cnc4c(N(C)C)ncnc43)O[C@@H]2CO)cc1 [Puromycin 2HCl],-0.61
4,OCc1ccccc1O[C@@H]1O[C@H](CO)[C@@H](O)[C@H](O)[C@H]1O [Salicin],0.38
5,O=C(CCCN1CCC(O)(c2ccc(Cl)cc2)CC1)c1ccc(F)cc1 [Haloperidol],0.68
6,COc1cc(O)c(C(=O)Nc2nc(C(=O)NCCN(C(C)C)C(C)C)cs2)cc1OC [Acotiamide],1.18
7,CC(=O)OCC(CCn1cnc2cnc(N)nc21)COC(C)=O [Famciclovir],0.46
8,O=C(c1ccccc1)c1ccc2n1CCC2C(=O)O (stereo not given) [Ketorolac],-0.04
9,CC[C@H]1OC(=O)[C@H](C)[C@@H](O[C@H]2C[C@@](C)(OC)[C@@H](O)[C@H](C)O2)[C@H](C)[C@@H](O[C@@H]2O[C@H](C)C[C@H](N(C)C)[C@H]2O)[C@](C)(O)C[C@@H](C)[C@@H]2N[C@@H](COCCOC)O[C@H]([C@H]2C)[C@]1(C)O [Dirithromycin],0.38
10,C#CCC(Cc1cnc2nc(N)nc(N)c2n1)c1ccc(C(=O)N[C@@H](CCC(=O)O)C(=O)O)cc1 (stereo not given in full) [Pralatrexate],3.17
11,NNc1nncc2ccccc12 [Hydralazine HCl],-0.91
12,COc1cccc2c1C(=O)c1c(O)c3c(c(O)c1C2=O)CC(O)(C(=O)CO)CC3OC1CC(N)C(O)C(C)O1 (stereo not given) [Doxorubicin (Adriamycin) HCl],0.99
13,CCN1CCCC1CNC(=O)c1cc(S(N)(=O)=O)ccc1OC (stereo not given) [Sulpiride],0.31
14,CCCCC(F)(F)[C@@]1(O)CC[C@H]2[C@@H](CC(=O)[C@@H]2CCCCCCC(=O)O)O1 [Lubiprostone],-1.05
15,CCCN[C@H]1CCc2nc(N)sc2C1 [Pramipexole],-0.15
16,Cc1c(Nc2ncccc2C(=O)O)cccc1C(F)(F)F [Flunixin Meglumin],-1.33
17,COc1ccc2[nH]c([S+]([O-])Cc3ncc(C)c(OC)c3C)nc2c1 (stereo not given) [Omeprazole Sodium],0.3
18,"CO[C@H]1C[C@@H]2CC[C@@H](C)[C@@](O)(O2)C(=O)C(=O)N2CCCC[C@H]2C(=O)O[C@H]([C@H](C)C[C@@H]2CC[C@@H](OP(C)(C)=O)[C@H](OC)C2)CC(=O)[C@H](C)/C=C(\C)[C@@H](O)[C@@H](OC)C(=O)[C@H](C)C[C@H](C)/C=C/C=C/C=C/1C [Ridaforolimus (Deforolimus, MK-8669)]",-0.55
19,C#C[C@]1(OC(C)=O)CC[C@H]2[C@@H]3CCC4=C[C@@H](OC(C)=O)CC[C@@H]4[C@H]3CC[C@@]21C [Ethynodiol diacetate],-0.15
20,Cc1ccccc1C(OCCN(C)C)c1ccccc1 (stereo not given) [Orphenadrine Citrate],-0.09

row,SMILES,z-score of subpopulation abundance
1,CCOc1cc(N)c([N+](=O)[O-])cc1C(=O)NC1CCN(CC2CC=CCC2)CC1 (stereo not given) [Cinitapride Hydrogen Tartrate],-0.2
2,Cc1onc(-c2ccccc2)c1-c1ccc(S(N)(=O)=O)cc1 [Valdecoxib],0.01
3,COc1ccc(Cc2cnc(N)nc2N)cc1OC [Diaveridine],-0.53
4,CC1(C)[C@H](C(=O)O)N2C(=O)C[C@H]2S1(=O)=O [Sulbactam sodium],-0.23
5,CCc1cc(C(N)=S)ccn1 [Ethionamide],0.86
6,O=C(O)c1cc(=O)c2c(OCC(O)COc3cccc4oc(C(=O)O)cc(=O)c34)cccc2o1 [Disodium Cromoglycate],-1.19
7,Clc1ccc(C(Cn2ccnc2)OCc2c(Cl)cccc2Cl)c(Cl)c1 (stereo not given) [Isoconazole nitrate],-3.43
8,CCCCCCCCN=C(N)NC(N)=NCc1ccc(Cl)c(Cl)c1 [Olanexidine Hydrochloride semihydrate],-3.44
9,Nc1nc(N)nc(-c2cc(Cl)ccc2Cl)n1 [Irsogladine],-0.15
10,NC(=O)c1ncn([C@@H]2O[C@H](CO)[C@@H](O)[C@H]2O)n1 [Ribavirin],-0.43
11,CC1(C)S[C@@H]2[C@H](NC(=O)[C@H](N)c3ccccc3)C(=O)N2[C@H]1C(=O)OCOC(=O)[C@@H]1N2C(=O)C[C@H]2S(=O)(=O)C1(C)C [Sultamicillin],1.05
12,CN1C2CCCC1CC(NC(=O)c1nn(C)c3ccccc13)C2 (stereo not given) [Granisetron],-0.54
13,CCC[C@@H]1C[C@@H](C(=O)N[C@@H]([C@H]2O[C@H](SC)[C@H](O)[C@@H](O)[C@H]2O)[C@@H](C)O)N(C)C1 [Lincomycin HCl],-0.98
14,CCc1c2c(nc3ccc(OC(=O)N4CCC(N5CCCCC5)CC4)cc13)-c1cc3c(c(=O)n1C2)COC(=O)[C@]3(O)CC [Irinotecan HCl Trihydrate],-0.66
15,Cc1[nH]c(=O)c(C#N)cc1-c1ccncc1 [Milrinone],-0.03
16,C[C@@H](O)[C@H]1C(=O)N2C(C(=O)O)=C(S[C@@H]3CN[C@H](C(=O)Nc4cccc(C(=O)O)c4)C3)[C@H](C)[C@H]12 [Ertapenem sodium],-0.78
17,CN(C)CCc1c[nH]c2ccc(C[C@H]3COC(=O)N3)cc12 [Zolmitriptan],0.2
18,Clc1ccc(C(Cn2ccnc2)OCc2ccsc2Cl)c(Cl)c1 (stereo not given) [Tioconazole],-2.45
19,CN1CCOC(c2ccccc2)c2ccccc2C1 (stereo not given) [Nefopam HCl],-1.02
20,C[C@]1(Cn2ccnn2)[C@H](C(=O)O)N2C(=O)C[C@H]2S1(=O)=O [Tazobactam],-0.56
